Laboratory results from PubChem BioAssay (EPA / NIEHS).
Results filed as inconclusive are left out. More than one record can exist for a structure, and the calls need not agree. Active and inactive are the calls of the source. Rule for the calls: active = hit-call score of the fitted dose curve at least 0.9, where 1 is the maximum; inconclusive = response in the unintended direction; inactive = score below 0.9.

target: Cellular tumor antigen p53 (Homo sapiens) (UniProt P04637); experiment: TOX21_p53_BLA_p5_ratio: Tox21 HCT-116 p53 Agonism Beta-lactamase Assay, Ratio, Phase 5 (AID 2283599)
Sequence (P04637 whole entry, looked up): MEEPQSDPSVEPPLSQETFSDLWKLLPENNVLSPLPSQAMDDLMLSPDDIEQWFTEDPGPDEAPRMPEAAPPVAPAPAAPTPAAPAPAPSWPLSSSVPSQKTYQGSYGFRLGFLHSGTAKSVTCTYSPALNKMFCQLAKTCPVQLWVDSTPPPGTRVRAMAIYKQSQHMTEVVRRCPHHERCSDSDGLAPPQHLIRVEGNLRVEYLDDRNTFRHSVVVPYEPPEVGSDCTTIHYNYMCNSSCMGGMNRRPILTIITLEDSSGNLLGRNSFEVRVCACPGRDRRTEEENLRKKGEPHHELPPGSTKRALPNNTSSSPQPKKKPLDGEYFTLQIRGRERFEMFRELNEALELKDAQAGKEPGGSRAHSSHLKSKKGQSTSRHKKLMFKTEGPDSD
Method in brief: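 HCT-116 cells carrying a p53-inducible beta-lactamase reporter were seeded at 4000 cells/well and dosed after 5 h with compound in DMSO (217-fold dilution). After 16 h at 37C, CCF4-AM substrate was added for 2 h, and the 460/530 nm emission ratio was scored as gain-of-signal versus DMSO.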

Compound	outcome	AC50
CC(C)CCCC(C)(C)O	inactive	
CC(=O)C1=C(C)[C@@H]2C[C@@]3(C1)[C@H](C)CC[C@H]3C2(C)C	inactive	
Cc1ccncc1	inactive	
CCCCC/C=C\C=C\C(=O)OCC		73.4 µM (active)
c1coc(CNc2ncnc3nc[nH]c23)c1	inactive	
CC/C=C\C#N	inactive	
CC(=O)c1cccnc1	inactive	
CC(C)=CC(=O)O	inactive	
CCCCCCCCCCCCN1CCOCC1	inactive	
O=C(O)c1ccco1	inactive	
C=C(C)C(=O)OCCC(C)OC(=O)C(=C)C (centres undefined)	inactive	
CCCCCCCCCOS(=O)(=O)O	inactive	
C[C@H](CCC(=O)O)[C@H]1CC[C@H]2[C@@H]3CC[C@@H]4C[C@H](O)CC[C@]4(C)[C@H]3CC[C@]12C	inactive	18.2 µM (active)
CC/C=C\CCOC(C)OCC (centres undefined)	inactive	
CC(C)COC(=O)c1ccccc1	inactive	
CCC(C)(C)c1cc(O)c(C(C)(C)CC)cc1O	inactive	
OC[C@@H](O)[C@H](O)[C@@H](O)[C@@H](O)CO	inactive	
CCCCCCCCCCOC(=O)c1ccccc1C(=O)OCCCCCCCC	inactive	
C=CCOCC(O)CO (centres undefined)	inactive	
CCCCCC#CC(=O)OC	inactive	
CC(C)C(=O)c1ccccc1	inactive	
CCOC(=O)C(=O)OCC	inactive	
CC/C=C\CCOC(=O)C(C)C	inactive	
CN1CCc2cccc3c2[C@H]1Cc1ccc(O)c(O)c1-3	inactive	86.8 µM (active)
CCOC(=O)C=Cc1ccccc1	inactive	
CCOC(=O)CC1(C)OCC(C)O1 (centres undefined)	inactive	
Nc1ccc(O)c(N)c1	inactive	
